In PubChem BioAssay (EPA / NIEHS):
Activity calls are given as the source filed them. Rule for the calls: active = hit-call score of the fitted dose curve at least 0.9, where 1 is the maximum; inactive = score below 0.9.

Columns and labels:
[1] = APR_HepG2_NuclearSize_72hr: Apredica 72-hour HepG2 Assay for Nuclear Size (AID 2282925); conditions: high-content imaging, actives raise or lower the signal
Outline: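 HepG2; cpd 0.39–200 uM, 10 conc, duplicate; 72 h; DMSO 0.5% v/v; fix 3.7% formaldehyde 30 min RT; Triton permeabilization; Hoechst 2 ug/mL; HCS imaging 20x; nuclear diameter; gain/loss fit vs DMSO.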

[2] = ATG_CRE_CIS: Attagene CIS-FACTORIAL HepG2 Assay for human cAMP Responsive Element (CRE) binding protein 3 (AID 2282926); conditions: HepG2 CRE cis-reporter, Attagene multiplexed mRNA; actives raise or lower the signal
Outline: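 HepG2 cells transiently transfected with a multiplexed reporter library (CRE-driven unit among them) were dosed for 24 h. Reporter mRNA was quantified by RT-PCR, fluorescent labelling, HpaI digestion and capillary electrophoresis, with bidirectional fitting against DMSO baseline.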

[3] = target: CCAAT/enhancer-binding protein beta (Homo sapiens) (UniProt P17676); assay: ATG_C_EBP_CIS: Attagene CIS-FACTORIAL HepG2 Assay for human CCAAT/Enhancer Binding Protein (C/EBP) beta (AID 2282927); conditions: HepG2 Attagene cis-factorial transcription factor reporter; actives raise or lower the signal
Outline: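 Changes in reporter mRNA, rather than exogenous chimeric receptor activity, reflect native C/EBP signalling in transfected HepG2 cells dosed for 24 h; transcripts are detected by RT-PCR and capillary electrophoresis.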

[4] = ATG_CMV_CIS: Attagene CIS-FACTORIAL HepG2 Assay for human CMV (Internal Marker) (AID 2282928); conditions: HepG2 CMV promoter reporter, transcription factor profiling; actives raise or lower the signal;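 note: endpoint acts as a background internal control marker rather than a target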
Outline: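 After transient transfection of HepG2 with reporter transcription units driven by cis-regulatory promoters, cells receive test chemical for 24 h. Labeled reporter amplicons, digested with HpaI, are sized and quantified by capillary electrophoresis against DMSO.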

[5] = ATG_DR4_LXR_CIS: Attagene CIS-FACTORIAL HepG2 Assay for human Liver X Receptor (LXR), DR4 submotif (AID 2282929); conditions: HepG2 Attagene DR4 cis-reporter, mRNA transcription; actives raise or lower the signal
Outline: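 HepG2 cells transiently transfected with cis-promoter-driven multiplexed reporter units (DR4 element) were dosed for 24 h. Reporter mRNA was quantified by RT-PCR, fluorescent primer extension, HpaI digestion and capillary electrophoresis; bidirectional fitting versus DMSO baseline.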

[6] = ATG_AP_2_CIS: Attagene CIS-FACTORIAL HepG2 Assay for human Activator Protein 2 (AP-2) (AID 2282932); conditions: HepG2 AP-2 cis-reporter, Attagene transcription factor profiling; actives raise or lower the signal
Outline: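 HepG2, transient MRTU transfection, cis-regulated reporters; 24 h compound exposure; RNA isolated, RT-PCR, 6-FAM labelling, HpaI digest, CE fluorescence. DMSO = negative control/baseline, bidirectional fit.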

[7] = ATG_BRE_CIS: Attagene CIS-FACTORIAL HepG2 Assay for human Bone Morphogenetic Protein (BMP) Response Element (BRE) (AID 2282933); conditions: HepG2 BMP response element reporter, Attagene transcription factor profiling; actives raise or lower the signal
Outline: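 Endogenous transcription factor activity read in transiently transfected HepG2 cells after 24 h chemical exposure. Bidirectional curve fitting against DMSO; readout is reporter transcript level by RT-PCR with capillary electrophoresis of labelled products.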

[8] = target: Retinoic acid receptor alpha (Homo sapiens) (UniProt P10276); assay: ATG_DR5_RAR_CIS: Attagene CIS-FACTORIAL HepG2 Assay for human Retinoic Acid Receptor Alpha (RARE), DR5 submotif (AID 2282934); conditions: HepG2 Attagene cis-factorial RARE DR5 reporter, mRNA; actives raise or lower the signal
Outline: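 HepG2, transient cis-reporter transfection, 24 h exposure. mRNA readout: RT-PCR, FAM label, HpaI cut, capillary electrophoresis. DMSO baseline, gain/loss fitting.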

[9] = target: Transcription factor E2F1 (Homo sapiens) (UniProt Q01094); assay: ATG_E2F_CIS: Attagene CIS-FACTORIAL HepG2 Assay for human E2F Transcription Factor 1 (AID 2282935); conditions: HepG2 Attagene cis-reporter, E2F reporter RNA transcripts; actives raise or lower the signal
Outline: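 Cis-element reporter mRNA induction in transiently transfected HepG2, 24 h exposure. Activity fitted in both directions relative to DMSO negative control.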

[10] = ATG_E_Box_CIS: Attagene CIS-FACTORIAL HepG2 Assay for human Enhancer Box (E-box) (AID 2282936); conditions: HepG2 E-box cis-reporter transcription, actives raise or lower the signal
Outline: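 Cells: HepG2 (human liver), transient MRTU transfection. Exposure 24 h. RNA → oligo(dT) RT → PCR → 6-FAM label → HpaI → CE. Activity fitted both directions relative to DMSO.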

[11] = ATG_M_61_CIS: Attagene CIS-FACTORIAL HepG2 Assay for M61 Transcription Factor (Internal Marker) (AID 2282937); conditions: HepG2 Attagene CIS-FACTORIAL M61 internal marker reporter; actives raise or lower the signal
Outline: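 HepG2 cells transiently transfected with cis-element-driven multiple reporter transcription units, dosed for 24 h. Reporter mRNA measured by RT-PCR, 6-FAM primer-extension labelling, HpaI digestion and capillary electrophoresis; bidirectional fit versus DMSO baseline.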

[12] = ATG_EGR_CIS: Attagene CIS-FACTORIAL HepG2 Assay for human Early Growth Response 1 (EGR1) (AID 2282938); conditions: HepG2 Attagene CIS-FACTORIAL EGR reporter mRNA; actives raise or lower the signal
Outline: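 HepG2 cells transiently transfected with cis-promoter-driven multiplexed reporter transcription units; reporter mRNA measured 24 h after compound dosing by RT-PCR, 6-FAM primer extension, HpaI digestion and capillary electrophoresis. Bidirectional fit versus DMSO baseline.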

[13] = ATG_M_19_CIS: Attagene CIS-FACTORIAL HepG2 Assay for M19 Transcription Factor (Internal Marker) (AID 2282939); conditions: HepG2 Attagene CIS-FACTORIAL M19 internal marker reporter; actives raise or lower the signal
Outline: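 Internal marker readout, fitted in both directions against DMSO, from HepG2 cells carrying transfected cis-element reporter constructs; RT-PCR and capillary electrophoresis of reporter mRNA after 24 h exposure.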

[14] = ATG_ERE_CIS: Attagene CIS-FACTORIAL HepG2 Assay for Estrogen Response Element (ERE) (AID 2282940); conditions: HepG2 ERE cis-reporter, Attagene RNA transcript; actives raise or lower the signal
Outline: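 After 24 h compound treatment, RNA from transfected HepG2 cells was reverse-transcribed, reporter cDNA PCR-amplified, FAM-labelled, HpaI-cut and resolved by capillary electrophoresis. ERE-driven cis reporter transcripts reflect endogenous factors; gain or loss scored against DMSO.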

[15] = ATG_Ets_CIS: Attagene CIS-FACTORIAL HepG2 Assay for human Erythroblast Transformation Specific (ETS) (AID 2282941); conditions: HepG2 ETS cis-reporter transcription, actives raise or lower the signal
Outline: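 Human HepG2 hepatoma cells were transiently transfected with promoter-driven reporter constructs and treated for 24 hours. Reporter transcripts were quantified by RT-PCR with fluorescent primer extension; bidirectional curve fitting used DMSO as reference.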

[16] = target: Hepatocyte nuclear factor 3-beta (Homo sapiens) (UniProt Q9Y261); assay: ATG_FoxA2_CIS: Attagene CIS-FACTORIAL HepG2 Assay for human Forkhead box A2 (FOXA2) (AID 2282942); conditions: HepG2 cis-reporter transcription factor activity, 24 h; actives raise or lower the signal
Outline: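 HepG2 cells transiently transfected with multiple cis-regulated reporter transcription units, dosed for 24 h. Reporter mRNA measured by RT-PCR, 6-FAM labelling, HpaI digestion and capillary electrophoresis; bidirectional fitting against DMSO baseline.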

[17] = ATG_FoxO_CIS: Attagene CIS-FACTORIAL HepG2 Assay for human Forkhead box O (FoxO) (AID 2282943); conditions: HepG2 Attagene cis-reporter, FoxO element, mRNA; actives raise or lower the signal
Outline: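 Human hepatoma HepG2 cells carry transiently introduced reporter transcription units controlled by cis promoter elements. Chemical treatment lasted 24 h, and mRNA signal was compared with DMSO.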

[18] = ATG_GATA_CIS: Attagene CIS-FACTORIAL HepG2 Assay for human GATA Binding Protein (AID 2282944); conditions: HepG2 GATA cis-element reporter, Attagene multiplex mRNA; actives raise or lower the signal
Outline: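 Reporter transcripts from a GATA cis-regulated unit, among multiplexed reporters in transfected HepG2 cells, were measured by RT-PCR with capillary electrophoresis after 24 h dosing. Induction or loss scored relative to DMSO.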

[19] = ATG_AP_1_CIS: Attagene CIS-FACTORIAL HepG2 Assay for human Activator Protein 1 (AP-1) (AID 2282931); conditions: HepG2 Attagene cis-factorial AP-1 reporter mRNA; actives raise or lower the signal
Outline: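 HepG2 cells transiently transfected with cis-element-driven multiplex reporter units; 24 h compound exposure. Reporter mRNA quantified by RT-PCR, FAM-labelled fragments resolved by capillary electrophoresis; bidirectional fit versus DMSO baseline.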

Measured: AC50

Sequence of Retinoic acid receptor alpha (Homo sapiens) (P10276 whole entry, looked up): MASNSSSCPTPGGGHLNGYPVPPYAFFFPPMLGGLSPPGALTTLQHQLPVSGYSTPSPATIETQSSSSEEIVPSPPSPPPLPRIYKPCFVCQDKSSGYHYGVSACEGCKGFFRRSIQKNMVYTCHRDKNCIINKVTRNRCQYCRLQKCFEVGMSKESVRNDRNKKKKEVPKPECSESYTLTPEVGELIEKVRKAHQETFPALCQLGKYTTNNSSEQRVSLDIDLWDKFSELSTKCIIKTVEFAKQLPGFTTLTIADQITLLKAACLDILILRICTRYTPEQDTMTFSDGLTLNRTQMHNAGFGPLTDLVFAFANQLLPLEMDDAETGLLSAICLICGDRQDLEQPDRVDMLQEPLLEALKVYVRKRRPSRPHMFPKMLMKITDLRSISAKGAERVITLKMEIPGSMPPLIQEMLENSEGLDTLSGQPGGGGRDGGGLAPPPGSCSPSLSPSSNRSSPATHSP
Sequence of Hepatocyte nuclear factor 3-beta (Homo sapiens) (Q9Y261 whole entry, looked up): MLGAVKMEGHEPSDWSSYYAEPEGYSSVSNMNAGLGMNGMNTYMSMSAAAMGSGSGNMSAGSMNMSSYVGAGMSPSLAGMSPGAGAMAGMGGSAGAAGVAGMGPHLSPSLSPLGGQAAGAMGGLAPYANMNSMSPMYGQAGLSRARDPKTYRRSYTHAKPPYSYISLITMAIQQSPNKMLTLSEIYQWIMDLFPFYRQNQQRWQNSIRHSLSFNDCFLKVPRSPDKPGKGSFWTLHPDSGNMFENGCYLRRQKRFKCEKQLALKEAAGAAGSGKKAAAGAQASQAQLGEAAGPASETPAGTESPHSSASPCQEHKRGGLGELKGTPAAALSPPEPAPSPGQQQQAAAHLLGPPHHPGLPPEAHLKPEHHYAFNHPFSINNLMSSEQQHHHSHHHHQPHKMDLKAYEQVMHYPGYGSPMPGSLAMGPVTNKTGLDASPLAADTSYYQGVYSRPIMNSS
Sequence of CCAAT/enhancer-binding protein beta (Homo sapiens) (P17676 whole entry, looked up): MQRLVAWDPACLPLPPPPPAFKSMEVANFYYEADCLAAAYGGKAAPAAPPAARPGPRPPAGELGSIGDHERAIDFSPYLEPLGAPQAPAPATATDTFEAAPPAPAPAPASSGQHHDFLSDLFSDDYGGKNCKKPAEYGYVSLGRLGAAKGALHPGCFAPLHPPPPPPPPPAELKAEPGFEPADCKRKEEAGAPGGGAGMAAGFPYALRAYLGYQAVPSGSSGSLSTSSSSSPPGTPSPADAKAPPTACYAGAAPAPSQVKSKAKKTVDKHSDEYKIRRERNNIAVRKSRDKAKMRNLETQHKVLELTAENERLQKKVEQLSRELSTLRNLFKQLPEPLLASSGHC
Sequence of Transcription factor E2F1 (Homo sapiens) (Q01094 whole entry, looked up): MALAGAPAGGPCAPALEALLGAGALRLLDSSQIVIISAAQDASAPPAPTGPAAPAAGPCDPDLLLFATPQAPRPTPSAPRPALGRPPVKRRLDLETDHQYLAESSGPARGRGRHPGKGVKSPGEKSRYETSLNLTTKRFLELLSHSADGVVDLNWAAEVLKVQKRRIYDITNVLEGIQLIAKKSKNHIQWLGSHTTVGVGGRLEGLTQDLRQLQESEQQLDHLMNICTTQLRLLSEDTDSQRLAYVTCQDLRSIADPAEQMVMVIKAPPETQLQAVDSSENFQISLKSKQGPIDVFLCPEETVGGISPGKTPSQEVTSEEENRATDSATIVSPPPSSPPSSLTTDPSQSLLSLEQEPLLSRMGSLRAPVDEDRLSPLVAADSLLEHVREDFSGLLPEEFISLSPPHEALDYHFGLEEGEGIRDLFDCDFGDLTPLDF

Oc1ccc2ccccc2c1N=Nc1ccccc1
inactive: [1] | [2] | [3] | [4] | [5] | [6] | [7] | [8] | [9] | [10] | [11] | [12] | [13] | [15] | [17] | [18]
active: [14] 4.52 µM | [16] 0.14 µM

CN1CCN(Cc2cc(-c3ccc4[nH]c(=O)oc4c3)co2)[C@@H](c2ccc(F)cc2)C1
active: [2] 33 µM | [5] 56.5 µM | [12] 33 µM
inactive: [1] | [3] | [4] | [6] | [7] | [9] | [10] | [11] | [13] | [14] | [15] | [16] | [17] | [18]

C[C@]12C=CC(=O)C=C1CC[C@@H]1[C@@H]2C(=O)C[C@@]2(C)[C@H]1CC[C@]2(O)C(=O)CO
active: [14] 6.76 µM
inactive: [1] | [2] | [3] | [4] | [5] | [6] | [8] | [9] | [10] | [11] | [12] | [13] | [15] | [16] | [17] | [18]

CCCCc1ccc2c(n1)[C@@H](c1ccc(OC)cc1C[C@H](C)C(=O)O)[C@H](C(=O)O)[C@H]2c1ccc2c(c1)OCO2
inactive: [1] | [2] | [3] | [4] | [5] | [6] | [9] | [10] | [11] | [12] | [13] | [14] | [15] | [16] | [17] | [18]

CCCCOC(=O)CCCCCCCCC(=O)OCCCC
inactive: [1] | [2] | [3] | [4] | [19] | [8] | [9] | [11] | [12] | [13] | [14] | [15] | [16] | [17] | [18]
active: [5] 144 µM | [10] 142 µM

Cc1ccc2ncccc2c1
inactive: [1] | [2] | [3] | [4] | [5] | [19] | [8] | [9] | [10] | [11] | [12] | [13] | [14] | [15] | [16] | [17] | [18]

Cc1cccc([N+](=O)[O-])c1C
inactive: [1] | [2] | [3] | [4] | [5] | [19] | [8] | [9] | [10] | [11] | [12] | [13] | [14] | [15] | [16] | [17] | [18]

NC(=O)Cn1c(=O)cc(CCN2CCN(c3nccc4sccc34)CC2)c2ccc(F)cc21
active: [4] 100 µM
inactive: [1] | [2] | [3] | [5] | [9] | [10] | [11] | [12] | [13] | [14] | [15] | [16] | [17] | [18]
